Bioassay records as filed in PubChem BioAssay.
Rows were chosen to be rich in hits. Some 3.6% of all compounds tested hit in one or more screens of this group.
TRHR agonist – agonists of human TRH receptor. P34981. TRHR cells, calcium flux fluo-8, FDSS agonist mode. activation, % at 2 µM. 360,000 compounds, 0.18% hits. AID 493084; further: 0% is about no effect
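TRHR-expressing cells loaded with fluo-8 calcium dye; 23 nL library compound pin-transferred, kinetic FDSS fluorescence (Ex 480/Em 530) recorded about 180 s for agonist-induced calcium release, before a 10 nM TRH EC20 addition for potentiator mode.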
D1 antag – antagonists of human D1 dopamine receptor; P21728; HEK293 TREx D1 cells, calcium flux, dopamine EC80; hits give low values; activity change, negative = inhibition, % at 10 µM; 360,000 compounds, 3.2% hits; AID 504652; in the data active means activity change below about -30%; further: on the % scale 0 is the no-effect control and ±100 the full control effect
Target sequence (P21728 whole entry, looked up): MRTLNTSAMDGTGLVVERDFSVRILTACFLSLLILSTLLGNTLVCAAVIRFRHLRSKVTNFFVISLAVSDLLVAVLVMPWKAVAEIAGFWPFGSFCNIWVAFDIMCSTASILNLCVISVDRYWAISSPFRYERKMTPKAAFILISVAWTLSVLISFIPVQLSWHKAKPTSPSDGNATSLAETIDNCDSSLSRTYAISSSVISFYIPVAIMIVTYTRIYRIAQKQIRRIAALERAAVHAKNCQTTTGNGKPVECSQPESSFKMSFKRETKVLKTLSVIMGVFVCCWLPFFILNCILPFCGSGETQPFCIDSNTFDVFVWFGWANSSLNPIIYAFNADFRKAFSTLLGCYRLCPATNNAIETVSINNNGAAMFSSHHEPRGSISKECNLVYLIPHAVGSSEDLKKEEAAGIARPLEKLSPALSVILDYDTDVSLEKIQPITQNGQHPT
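Tetracycline-induced HEK293 T-REx cells with force-coupled D1 receptor were loaded with a no-wash calcium dye. Compound was added after a 10 s baseline and read kinetically for 180 s; EC80 dopamine was then added and calcium flux followed another 180 s.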
LDHA block – blocks human lactate dehydrogenase A; P00338; purified LDHA, NADH/diaphorase-resazurin fluorescence; hits give low values; activity change, % (values are at about 110 or 230 µM); 480,000 compounds, 0.15% hits; in the data active means activity change below about -30%;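 further: plate controls were DMSO wells for no effect and wells without enzyme for full effect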
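Remaining NADH was detected by diaphorase (0.133 mg/mL) converting 37 µM resazurin to fluorescent resorufin, read at 0 and 20 minutes. The preceding 5-minute room-temperature reaction used 2 nM LDHA, 0.2 mM sodium pyruvate and 0.06 mM NADH at pH 7.4.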
D1 potentiator – human D1 dopamine receptor positive modulation; 360,000 compounds, 0.036% hits; HEK293 TREx D1 cells, calcium flux, dopamine EC20 potentiation; P21728; potentiation, % at 10 µM; in the data active means potentiation above about 30%; further: 0% is about no effect
TRHR PAM – allosteric enhancers of human TRH receptor | 360,000 compounds, 0.66% hits | enhancement, % at 2 µM | AID 493056 | TRHR cells, fluo-8 calcium fluorescence, EC20 TRH enhancement | P34981; in the data active means enhancement above about 30%; further: 0% is about no effect
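Enhancer read-out: after compound pinning and an initial kinetic agonist-mode read, an EC20 of TRH (10 nM final) was injected and fluo-8 calcium signal (Ex 480/Em 530) followed at 1 s/cycle for 100 cycles in TRHR-expressing cells.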
D1 ag – agonists of human D1 dopamine receptor. 360,000 compounds, 1% hits. activation, % at 2 µM. AID 504660. HEK293 T-REx D1 cells, calcium flux, agonist mode. P21728; further: 0% is about no effect
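Agonism was scored from calcium flux recorded over 180 s (1 read/s) after pintool compound addition, following a 10-cycle baseline. Cells were inducible force-coupled HEK293 TREx D1, plated overnight at 30 C and loaded with no-wash calcium dye.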
* = called active by the depositor; . = no result given. Unless noted, no stated cut-off is given here; in the data, active means activation above about 30%; inactive means the rest.

SMILES	TRHR agonist	D1 antag	LDHA block	D1 potentiator	TRHR PAM	D1 ag
O=C(NCCN1CCN(c2ccccc2F)CC1)C1CCCN(S(=O)(=O)c2cnc[nH]2)C1 (stereo unspecified)	-1	-45*	-1	.	10	5
Cc1cc(Cl)nc(-n2nc(C)cc2C)n1	0	-42*	0	-4	1	1
O=C(Nc1ccc(Cl)cc1)N(Cc1cccc(O)c1)C1CCC(O)CC1 (stereo unspecified)	.	.	-2	.	.	.
COc1ccc(-c2nc(CN3CCC(C(=O)NCCc4ccccc4)CC3)c(C)o2)cc1OC	0	-23	3	0	20	1
CCOC(=O)CN1C(=O)C(=O)N(Cc2cccc(C)c2)C1=O	-1	-25	-4	2	6	33*
COc1cccc(CN2CCc3ccc(NC(=O)CCc4ccc(C)cc4)cc3C2)c1O	0	-31*	5	3	7	2
COCCCNc1c2c3c(cccc3[nH]c1=O)C(=O)c1ccccc1-2	0	-53*	1	.	17	809*
Cc1ccc(O)c(NC(=O)c2cc(-c3ccccc3Cl)on2)c1	1	-33*	-4	4	-14	6
CCSc1nnc2n(N)c(=O)c3ccccc3n12	0	-85*	.	-9	-5	2
COCCN(Cc1cccs1)C(=O)CC1C=CCC1 (stereo unspecified)	.	.	2	.	.	.
Clc1ccc2nc3c4ccccc4cnn3c2c1	-1	-5	-4	-9	0	1
CCOC(=O)N1CCN(Cc2nc3c(c(=O)n(C)c(=O)n3C)n2Cc2cc(C)ccc2C)CC1	-1	-32*	.	-7	10	2
COCc1cc(C)nc(SCc2ccc(Cl)cc2)c1C#N	-1	-32*	-7	-3	3	36*
CCOC(=O)Cn1c(=O)oc2cc(S(=O)(=O)Nc3ccc(F)cc3)ccc21	0	-66*	0	0	4	77*
N#Cc1nc(Nc2cccc(-c3ccccc3)c2)nc(NC2CCCC2)n1	1	-31*	-2	-5	1	5
CC(C)CCNC(=O)c1ccccc1SCC(=O)NC1CCCCCCC1	-2	-22	1	-4	-10	0
O=C(COC(=O)CCCOc1ccc(Cl)cc1Cl)NCc1ccccc1	-1	-37*	-1	-4	28	7
CC(C)N(C(=O)CSc1ccc(S(=O)(=O)N2CCCCC2)cn1)c1ccccc1	-1	-37*	-10	-5	-4	2
CC(CN(C)C)CN1c2ccccc2CCc2ccccc21 (stereo unspecified)	3	-81*	-12	-12	-6	12
CC(C)c1c(C(=O)N/N=C/c2ccoc2)nnn1-c1nonc1N	0	5	2	6	9	16
O=C(CN(c1ccccn1)S(=O)(=O)c1ccccc1)Nc1ccccc1	1	-5	-14	-2	39*	3
O=C(NCC1CCN(Cc2cccc(Cl)c2)CC1)Nc1ccc(Cl)cc1	2	-73*	0	-19	10	31*
CC1=C(C(=O)OCC(Cl)(Cl)Cl)N2C(=O)C(NC(=O)Cc3ccccc3)C2SC1 (stereo unspecified)	-1	-34*	-6	-10	4	26
COc1ccc(C(C)NC(=O)c2ccccc2)cc1 (stereo unspecified)	0	6	-2	-4	1	3
CN(Cc1ccsc1)C(=O)Cc1cccs1	.	.	8	.	.	.
SMILES	TRHR agonist	D1 antag	LDHA block	D1 potentiator	TRHR PAM	D1 ag
CC(C(=O)Nc1ccc(F)c(F)c1F)N(C)CC(=O)Nc1ccccc1Br (stereo unspecified)	0	-31*	-6	-6	6	0
CS(=O)(=O)N1CCN=C1SCc1ccccc1	0	0	-5	-2	32*	4
Cc1ccc(C)c(C2NC(=O)c3ccccc3N2)c1 (stereo unspecified)	0	-24	-1	-1	37*	0
Cc1cc(C)c2cc(CN(CCN3CCCC3)C(=O)Nc3ccc(F)cc3)c(=O)[nH]c2c1	-1	23	-3	-5	14	4
COc1cccc(/C=C/C(=O)NNC(=O)c2ccncc2)c1OC	0	-39*	-8	-3	-1	100*
CC(=O)c1cccc(NC(=O)CSCc2ccccc2)c1	0	-4	-2	-3	-6	1
CCONC(=O)c1ccc2c(c1)NC(=O)C(C)S2 (stereo unspecified)	.	.	6	.	.	.
Cc1cc(C)c2c(CC(=O)N(Cc3ccc(N(C)C)cc3)Cc3ccco3)coc2c1	0	5	-3	3	-2	2
O=C(N/N=C/c1cc(Br)ccc1O)c1ccccc1Cl	0	-42*	3	-5	6	2
CC1(C)CC(=O)c2c(O)cc(OCc3ccc(Br)cc3)cc2O1	1	12	2	6	-6	16
COc1cc(NC(=O)CSc2nnc(-c3ccccc3OC)n2-c2ccccc2)cc(OC)c1	.	.	0	.	.	.
COc1ccc(S(N)(=O)=O)cc1C(=O)NCCCN1CCN(c2ccccc2OC)CC1	1	-12	-2	-14	-3	2
Cc1ccc(-n2nc3c(c2NC(=O)c2ccc4c(c2)OCO4)CS(=O)(=O)C3)cc1	0	-7	-3	-5	3	1
COc1ccc(C2CC(c3ccccc3)=NN2C(=O)COC(=O)c2cccnc2)cc1 (stereo unspecified)	-1	-6	-4	-5	37*	4
CCCCNC(=S)N(Cc1ccco1)Cc1cc2cc3c(cc2[nH]c1=O)OCCO3	1	-46*	-8	-5	2	-1
Nc1nccnc1C(=O)NCCc1ccc(C(F)(F)F)cc1	.	.	6	.	.	.
CC(Oc1ccc(F)cc1)C(=O)Nc1ccc(S(=O)(=O)NC2=NCCCCC2)cc1 (stereo unspecified)	4	-6	-7	0	5	33*
O=[N+]([O-])c1ccc(NN=Cc2ccccc2)nc1	.	.	-6	.	.	.
O=CN1CCN(C(=S)NC(=O)c2ccc(Cl)cc2)CC1	0	1	1	2	39*	0
O=C(NC(c1ccccc1)c1ccccc1)c1cc(=O)c2ccccc2o1	.	.	6	.	.	.
O=C(CSc1nnnn1C1CCCC1)N1N=C(c2cc3ccccc3o2)CC1c1ccco1 (stereo unspecified)	.	.	6	.	.	.
COc1ccc(C(=O)C(C)OC(=O)COc2ccccc2)cc1 (stereo unspecified)	.	.	-1	.	.	.
CCOc1ccccc1NC(=O)c1nc(S(=O)(=O)Cc2ccccc2F)ncc1Cl	.	.	-1	.	.	.
c1ccc(Cc2nnc3sc(-c4cccnc4)nn23)cc1	0	-7	0	7	9	5
Brc1ccccc1OCCCCCN1CCCC1	-1	-3	.	-8	2	1
CCc1cc2c(=O)c(-c3nncn3-c3ccccc3)coc2cc1OCC(=O)NC(C(=O)O)C(C)C (stereo unspecified)	.	.	22	.	.	.
Cc1ccc(NC(=O)CCCCCN2C(=O)c3ccccc3C2=O)nc1	0	-32*	2	-9	2	1
